The results in this text go back to PubChem BioAssay AID1259240 (Keith Lab, Institute of Cancer Science, University of …, 2017).

Values without a mark were called inactive. Activity calls are given as the source filed them. Rule as the data show it: active = fold change mostly below about -2 (no sharp cut-off); inactive = mostly above about -1.8.

A short description of the assay: TERT promoter activity modulators, primary screen, cell-based, luciferase reporter, human (AID 1259240). The settings on record: A2780 TERT promoter luciferase reporter, 16 h; at 20 µM, fold versus average of vehicle-only wells. Background: In a reporter assay the amount or activity of a reporter protein is the signal.
As to `Cc1cc(C)cc(NC2=C(N3CCOCC3)C(=O)c3ccccc3C2=O)c1`, the fold change is -1.02.

On to `COC(=O)c1sc2ccccc2c1N`, for which the fold change is 1.26.

With `CN(C(=O)Cn1c(=O)n(CCCS(=O)(=O)C2CCCCC2)c(=O)c2ccccc21)c1ccccc1`, the fold change was -1.1.

With `COCCNC(=O)CCSc1nc(-c2ccc3c(c2)OCO3)cc(C(F)(F)F)n1`, the fold change was -1.36.

For `Nc1nc(SCC(=O)NCCCN2CCOCC2)nc2sc3c(c12)CCC3`, the fold change is -1.53.

Consider `CCCCC1=NN(C(=O)C(=O)Nc2ccc(Br)cc2)C(O)(C(F)(F)F)C1` (centres undefined), for which the fold change is 1.01.

`O=C(NC1CCCc2ccccc21)c1cccc(NC2=NC3CS(=O)(=O)CC3S2)c1` (centres undefined): the fold change was 1.36.

Consider `CCOC(=O)C1CCCN(c2c(N3CCN(c4ccc(F)cc4)CC3)c(=O)c2=O)C1` (centres undefined), for which the fold change is -1.2.

Consider `COc1ccc(-c2nc3s/c(=C\c4ccccc4)c(=O)n3n2)cc1OC`, for which the fold change is 1.68.

Consider `O=C(CN1C(=O)COc2ccc(S(=O)(=O)N3CCOCC3)cc21)N1CCC2(CC1)OCCO2`, for which the fold change is 1.48.

With `COc1ccc(OC)c(S(=O)(=O)c2cc3cc(OC)ccc3oc2=O)c1`, the fold change was -1.77.

Take `COc1cc(-c2nc3s/c(=C\c4cccs4)c(=O)n3n2)cc(OC)c1OC`: the fold change was 1.19.

`CSc1ccc(/C=c2\sc3nc(-c4ccco4)nn3c2=O)cc1`: the fold change was -1.12.

For `FC(F)(F)c1cccc2c1[nH]c1nc3ccccc3nc12`, the fold change was -1.1.

With `Cn1c2ccccc2c2c(C(=O)Nc3ccccc3F)cn(C3CCCC3)c(=O)c21`, the fold change was -1.15.

In the case of `Clc1ccc(-c2nnn3c2nc(NCC2CCCO2)c2ccccc23)cc1` (centres undefined), the fold change was -1.11.

`COc1ccc(-c2noc(-c3ccc(Cl)cc3)n2)cc1OC`: the fold change is -4.04 (active).

Turning to `CCCc1nnc(NC(=O)Nc2ccccc2Cl)s1`, the fold change is -1.54.

`Cc1cc(C)c2c(=O)n(CC(=O)N3CCOCC3)sc2n1`: the fold change was 1.35.

In the case of `O=C(c1cncc(Br)c1)N1CCN(c2ccc(N3CCOCC3)nn2)CC1`, the fold change is 1.24.

Turning to `CN1C(=O)/C(=C/c2cn(CC(=O)N3CCCCC3)c3ccccc23)c2ccccc21`, the fold change was -1.35.

Take `C=C1c2cc(CC)ccc2NC(=O)N1c1ccc(C)cc1`: the fold change was 1.01.

Take `O=C(O)CN1C(=O)/C(=C/c2ccc(SCc3ccccc3)o2)SC1=S`: the fold change was 1.04.

`N#Cc1ccccc1Cn1c(=O)n(-c2ccc(CC(=O)NCc3ccco3)cc2)c(=O)c2sccc21`: the fold change was -1.2.

For `Nc1cc(-c2ccccc2)nn1S(=O)(=O)c1ccc(Br)cc1`, the fold change was 1.63.

Consider `CCOc1ccc(C2CC(=O)Nc3cc4c(cc32)OCO4)cc1Cl` (centres undefined), for which the fold change is -1.12.

Take `Cn1c(SCC(=O)NCc2ccco2)nnc1-c1c[nH]c2ccccc12`: the call was inactive.

Take `CN1C(=O)C2ON(c3ccc(Cl)cc3)C(c3cccs3)C2C1=O` (centres undefined): the fold change was -1.37.

For the molecule `Cc1ccc(-c2nc3cnccn3c2Nc2ccccc2C)o1`, the fold change is -1.64.

With `CCOC(=O)C1=C(CS(=O)(=O)c2ccc(C)cc2)NC(=O)NC1c1ccc(OC)cc1OC` (centres undefined), the fold change was -1.29.

For the molecule `O=C(Cc1ccc(NC2=NC3CS(=O)(=O)CC3S2)cc1)Nc1ccc(F)cc1` (centres undefined), the fold change was -1.7.

Take `Cc1ccc(-c2nc3ccccc3n3cc4c(=O)n(C)c(=O)n(C)c4c23)cc1`: the fold change is -1.32.

In the case of `Cn1c(=O)c2c(SCC(=O)N3CCCc4ccccc43)nc(-c3ccco3)nc2n(C)c1=O`, the fold change was 1.45.

On to `Cn1c(=O)oc2cc(S(=O)(=O)N3CCC(C(=O)NCC4COc5ccccc5O4)CC3)ccc21` (centres undefined), for which the fold change is -1.13.

With `Cc1ccc(Cn2ccc(NC(=O)c3noc(C(C)C)c3[N+](=O)[O-])n2)cc1`, the fold change is -2.42 (active).

For the molecule `CNC(=O)c1ccc(-c2nn(C)c(=O)c3ccccc23)cc1`, the fold change is -1.06.

In the case of `COc1cc(OC)c(-c2nc(-c3cccnc3)no2)cc1OC`, the fold change was 1.51.

Turning to `CCOc1cc2c(cc1OCC)C(c1ccc(Cl)c(Cl)c1)CC(=O)N2` (centres undefined), the fold change is 1.29.

As for `CS(=O)(=O)N1N=C(c2cccs2)CC1c1ccccc1F` (centres undefined), the fold change was -1.2.
